Measured values from PubChem BioAssay (Tox21).
Results filed as inconclusive are left out. Values without a mark were called inactive. The source made the active and inactive calls. Calls come from the whole dose curve; as a rule, active = well fitted activation curve with a large enough effect in the repeat runs; inconclusive = weak or mixed curves; inactive = flat fitted curve, though single readings scatter.

Experiment: A CellTox Green Cytotoxicity Assay to monitor cytotoxicity in HepG2 cells - 24 hour (AID 1224878); note: nearly all actives have a fitted effect of over 45% in size
Settings: CellTox Green fluorescence; series mostly up to 76.8 µM; cytotoxicity: at the top concentration
Description: National Center for Advancing Translational Sciences [NCATS]
NIH Chemical Genomics Center [NCGC]
U.S. Environmental Protection Agency [EPA]
National Institutes of Environmental Health Sciences [NIEHS]
National Toxicology Program [NTP]
Cell-based models are critical for drug discovery. Determining the natural cytotoxic effects resulting from test compounds is an essential research activity. A CellTox Green Cytotoxicity Assay to monitor cytotoxicity in real time of continues cell culture during 40 hours of the compound treatment was used to screen Tox21 10K library compounds in HepG2 cells. CellTox Green Cytotoxicity Assay is a nonlytic, homogeneous, biofluorescent method to measure cytotoxicity in cell culture after experimental manipulation. The assay system uses a proprietary asymmetric cyanine dye that is excluded from viable cells but preferentially stains the dead cell's DNA. […] Viable cells produce no appreciable increases in fluorescence. Therefore, the fluorescence signal produced by the binding interaction with dead cell DNA is proportional to cytotoxicity.
The mixture of HepG2 cell suspension and reagents were dispensed at 600cells/6 ul/well in 1536-well tissue culture treated black solid bottom plates using a Multidrop dispenser. After the assay plates were incubated at a 37 C/5% CO2 incubator for 5 hours, 23 nL of compounds dissolved in DMSO, positive and negative controls was transferred to the assay plate by a pintool work station. The plates were incubated at 37 C for 40 hours. The fluorescence intensity were measured at 0h, 8h, 16h, 24h, 32h and 40h time points using ViewLux plate reader during compound treatment.
% is set by controls: 0 for no effect and ±100 for the full control effect.

Structure (SMILES)	cytotoxicity	Potency
ClCCCCCCCl	-8.12%	
CCC(=O)c1ccc(Cl)cc1	1.27%	
CCCCCCC1CCOC1=O (stereo not given)	-0.507%	
NC1(c2ccccc2)CCCCC1	0.972%	
CCCN1CCC[C@@H]2Cc3[nH]ncc3C[C@H]21	3.61% [at 35.3 µM]	
CNC(=O)Oc1cc(C)c(N(C)C)c(C)c1	-2.96%	
CC[C@@H](CO)NC(=O)[C@@H]1C=C2c3cccc4[nH]cc(c34)C[C@H]2N(C)C1	-10.9% [at 35.3 µM]	
O=C(Cl)/C=C/C(=O)Cl	-0.412%	
CC(O)CCl (stereo not given)	3.43%	
O=C(Cl)C(Cl)(Cl)Cl	-2.27%	
CC(C)NCC(O)c1ccc([N+](=O)[O-])cc1 (stereo not given)	2.66% [at 35.3 µM]	
C=C(Cl)CSC(=S)N(CC)CC	-0.0769%	
N#CN=C1SCCN1Cc1ccc(Cl)nc1	-10.5%	
CCOC1Oc2ccc(OS(C)(=O)=O)cc2C1(C)C (stereo not given)	0.42%	
C=CC1(C)OC(=O)N(c2cc(Cl)cc(Cl)c2)C1=O (stereo not given)		inactive
ClCC1CO1 (stereo not given)	-4.11%	
CCCCCCCCBr	-15.8%	
CCCCCCCCSC(=O)Oc1cc(Cl)nnc1-c1ccccc1	-15.6%	
COP(=O)(OC)O/C(C)=C/C(=O)N(C)C	-13.7%	
N#CN	-13.4% [at 200 µM]	

Structure (SMILES)	cytotoxicity	Potency
O=[N+]([O-])c1cccc(CCl)c1	-8.05%	
O=C(O)C(Cl)Br (stereo not given)	-2.7%	
CCC1(c2ccccc2)CCC(=O)NC1=O (stereo not given)	-6.05% [at 35.3 µM]	
C/C=C/CC#N	-9.96%	
CCNP(=S)(OC)O/C(C)=C/C(=O)OC(C)C (stereo not given)	-10.1%	
C=CCCC#N	-0.436%	
Brc1c(Br)c(Br)c(Br)c(Br)c1Br	-0.215% [at 6.97 µM]	
O=C(Cl)C(Cl)Cl	-0.511%	
CC(Cc1ccccc1)NCCn1cnc2c1c(=O)n(C)c(=O)n2C (stereo not given)	-14.8%	
C=CC=O	9.54%	
CC1=C2[C@H]3OC(=O)[C@@H](C)[C@@H]3CC[C@@]2(C)C=CC1=O	-9.68% [at 35.3 µM]	
C=C(C)[C@H]1CN[C@H](C(=O)O)[C@H]1CC(=O)O	2.27% [at 35.3 µM]	
N=C(N)[Se]	-1.39%	
CC(=NC#N)N(C)Cc1ccc(Cl)nc1	-10.2%	
Clc1nc(Cl)nc(Nc2ccccc2Cl)n1	-0.173%	
COc1cccc(C=O)c1	-4.1%	
O=S1(=O)OCCO1	-2.29%	
Clc1ccc(C(Cl)(Cl)Cl)cn1	10.6%	
O=C(CCl)NCO	-8.39%	
CCC(C)(C#N)N=NC(C)(C#N)CC (stereo not given)	-22.7%	
